KLF5 inhibitor = KLF5 expression inhibitors, primary screen, DLD-1 cells, luminescence; inhibition, % at 5 µM; DLD-1 KLF5 promoter-luciferase reporter; 290,000 tested, 0.23% active; AID 1700, 2009;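 active = inhibition above a per-plate limit of that plate's mean compound inhibition plus 3 SD, cut at about 60% in these data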;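 also: 0% = DMSO wells and 100% = LY294002 at 200 µM; higher means less KLF5 promoter-driven luciferase light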
Gli-Sufu antag = Gli-Sufu pathway antagonists, primary screen, luciferase luminescence, Sufu-KO-LIGHT cells, uHTS. Sufu-KO-LIGHT fibroblasts, Gli luciferase reporter luminescence. inhibition, % at 5 µM. 340,000 tested, 0.74% active. AID 588413, 2011;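 active = inhibition above about 55%, limit read from the data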;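 also: 0% = DMSO-treated cells and 100% = wells with medium but no cells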
697 NFkB inh = inhibitors of PMA/ionomycin-induced NF-kB reporter, 697 cells, primary screen, B-cell NF-kB inhibitor project, cell-based, luminescence, uHTS; 697 B-cell NF-kB luciferase reporter, 16 h; inhibition, % at 4 µM; 330,000 tested, 0.33% active; AID 435022, 2010; in the data active = inhibition above about 35%
aSyn 5UTR inh = MLPCN primary screen, SNCA 5' untranslated region | alpha-synuclein 5'UTR reporter, inhibitor activity | inhibition, % (tested at 7.5 µM) | 300,000 tested, 0.82% active | AID 1813, 2009; in the data active = inhibition above about 60%;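 also: H4 neuroglioblastoma cells stably carrying SNCA 5'UTR luciferase fusion; 0% = DMSO wells and 100% = positive control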
Mdm2-MdmX inh = inhibitors of human Mdm2-MdmX association, primary screen, cell-based, luminescence, split luciferase, SaOS-2, uHTS; Protein Mdm4 (Homo sapiens) + E3 ubiquitin-protein ligase Mdm2 (Homo sapiens), …; SaOS-2 split-luciferase Mdm2/MdmX complementation; inhibition, % at 8 µM; 330,000 tested, 3% active;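 active = inhibition of at least 50% at 8 µM in the primary screen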
Jurkat NFkB inh = inhibitors of induced NF-kB luciferase reporter, primary screen, TCR NF-kB activation inhibitor project, cell-based, luminescence, uHTS; Jurkat, PMA/ionomycin-induced NF-kB luciferase reporter; inhibition, % at 4 µM; 330,000 tested, 0.53% active; AID 435003, 2010; in the data active = inhibition above about 50%
Mdm2-MdmX conf = Mdm2-MdmX complex disruptors, retested hits, confirmation, luminescence, single concentration; shares compounds with Mdm2-MdmX inh; Mdm2-MdmX binding, luminescent assay; inhibition, % at 8 µM; 10,000 tested, 55% active; AID 489028, 2010; in the data active = inhibition above about 40%
Full FLuc ctr = full-length luciferase signal inhibition, confirmation, counter-screen for Mdm2/MdmX interaction inhibitor project, cell-based, single concentration, SaOS-2. shares compounds with Mdm2-MdmX inh. SaOS-2 full-length luciferase counterscreen, luminescence. inhibition, % at 8 µM. 6,200 tested, 77% active. AID 504607, 2011;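 active = mean inhibition at 8 µM reaching about 37%, which flags the compound as non-specific, limit read from the data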;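 also: p53-null SaOS-2 cells with luciferase driven by a doxycycline-inducible promoter; compound on cells about two nights before reading with doxycycline added after day one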
* marks the source's active call; other numbers are inactive results; . = not tested or not shown. The list is not random: actives were taken first. Their share in the collection is about 4.1%.

SMILES	KLF5 inhibitor	Gli-Sufu antag	697 NFkB inh	aSyn 5UTR inh	Mdm2-MdmX inh	Jurkat NFkB inh	Mdm2-MdmX conf	others
CC(C)[C@H](CO)Nc1nc(NCc2ccc(S(N)(=O)=O)cc2)c2ncn(C(C)C)c2n1	.	-10	0	8	79*	24	64*	Full FLuc ctr=51*
Cc1cccc(CS(=O)(=O)c2ncc(Cl)c(C(=O)Nc3c(C)cccc3C)n2)c1	-12	27	-50	35	94*	27	86*	Full FLuc ctr=51*
Cc1cccc(CC(=O)NCCS(=O)(=O)N2CCN(c3cccc(Cl)c3)CC2)c1	.	-5	6	-9	22	3	.
COc1ccccc1N1CCN(CCCNC(=O)C2CCCN(c3ncnc4c3nc3n4CCCCC3)C2)CC1 (stereo not given)	-30	35	-10	5	50*	5	10
Cc1ccc(NC(=O)Nc2nnc(Cc3ccc(F)cc3)s2)cc1	17	-16	-6	-30	55*	-27	32
CCOC1OC(=O)C(Cl)=C1Nc1ccccc1C (stereo not given)	-16	0	9	5	-4	0	.
COC(=O)[C@@]1(Cc2ccccc2)[C@H]2C(=O)N(Cc3ccccc3)C(=O)[C@H]2[C@H]2CN=C(SCC(=O)c3ccccc3)N21	.	2	-1	.	54*	.	55*	Full FLuc ctr=50*
CCOCCCNc1ncnc2c1nc1n2CCCC1	-27	12	2	-5	1	0	.
CCc1cccc2c(SC(C)C(=O)NCC3CCCO3)nc(-c3ccccc3)nc12 (stereo not given)	-54	3	3	18	20	-12	.
C=CCN1N=C(c2ccc(NC(=O)c3ccccc3)cc2)CSC1=O	-57	-5	-44	20	66*	-29	4
COC(=O)c1ccc(S(=O)(=O)N2Cc3ccccc3C2)cc1	-16	-3	-5	15	9	-14	.
Cc1c(C(=O)N/N=C/c2ccccc2)[nH]c2ccc(Cl)cc12	-33	-22	-58	-61	57*	38	51*	Full FLuc ctr=59*
CC1COC(=O)C(NNc2ccc(Cl)c(Cl)c2)=N1 (stereo not given)	13	-4	-3	-13	1	1	.
COc1ccccc1NC(=O)C(C)OC(=O)C1CCC(C(C)(C)C)CC1 (stereo not given)	.	2	1	14	8	-14	.
NN(CCO)C(=S)Nc1ccc(Cl)cc1	-25	18	14	-6	6	-9	.
Clc1cccc(-c2ccc(-c3nc4ccccn4c3NCc3ccccc3)cc2)c1	.	-53	-16	.	59*	-7	-57
COc1ccc(-c2cc(=O)n(-c3nc4ccccc4[nH]3)[nH]2)cc1	-53	-21	-2	-68	93*	7	13
O=C(/C=C/c1ccccc1)OCc1cnc(Cl)s1	3	2	9	-10	9	6	.
COc1ccc(C(=O)Oc2ccc(F)cc2C(=O)/C=C/c2ccc(OC)c(OC)c2)cc1	-11	-5	-7	-52	-23	5	.
Cc1noc(C)c1COc1ccccc1C(=O)NCc1ccco1	.	-3	17	.	14	10	.
C=CCC[C@H](Cc1ccc(F)cc1)C(=O)OC[C@H](Cc1c[nH]c2ccccc12)NC(=O)[C@@H](CC=C)CC(=O)N(CCO)Cc1ccccc1	.	2	1	.	87*	-1	20
CCN(CC)CCNC(=O)c1ccc(NC(=O)c2cc(-c3ccco3)nc3ccccc23)cc1	-16	3	7	24	55*	-13	22
COc1ccccc1Nc1nnc(SCC(=O)NC(=O)Nc2ccc3c(c2)OCCO3)s1	-29	10	-4	1	68*	11	57*	Full FLuc ctr=44*
